Data taken from PubChem BioAssay (NCI).
About 83,000 compounds went through this panel and 20% of them were active in at least one assay; those are over-represented in the sample as a whole.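 How to read the values: 0–100, growth inhibition (40 = 60% inhibited); 0, no net growth; -100 to 0, cell death (-40 = 40% of starting cells died; -100 = all dead).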 Unmarked numbers belong to inactive results. Active and inactive are the calls of the source. How the source made its calls: active means growth percent below 10; inactive means the rest.

Key:
Experiment in all cases: NCI-60 one-dose screen, 48 h (100 = growth as untreated, 0 = no growth, -100 = all killed)
Settings in all cases: 10 µM unless noted
NCI-H23 lung = test system: NCI-H23 lung
NCI-H226 lung = test system: NCI-H226 lung
NCI-H322M lung = test system: NCI-H322M lung
HOP-62 NSCLC = test system: HOP-62 NSCLC
NCI-H460 lung = test system: NCI-H460 lung
HOP-92 NSCLC = test system: HOP-92 NSCLC
NCI-H522 lung = test system: NCI-H522 lung
A549/ATCC NSCLC = test system: A549/ATCC NSCLC
786-0 renal = test system: 786-0 renal
COLO 205 colon = test system: COLO 205 colon
DU-145 prostate = test system: DU-145 prostate
K-562 leukemia = test system: K-562 leukemia
MALME-3M melanoma = test system: MALME-3M melanoma
MDA-MB-231 breast = test system: MDA-MB-231 breast
RXF 393 renal = test system: RXF 393 renal
SF-268 CNS = test system: SF-268 CNS
SF-295 CNS = test system: SF-295 CNS
SF-539 CNS = test system: SF-539 CNS
UACC-257 melanoma = test system: UACC-257 melanoma
M14 melanoma = test system: M14 melanoma

SMILES | growth (NCI-H23 lung) | growth (NCI-H226 lung) | growth (NCI-H322M lung) | growth (HOP-62 NSCLC) | growth (NCI-H460 lung) | growth (HOP-92 NSCLC) | growth (NCI-H522 lung) | growth (A549/ATCC NSCLC) | growth (786-0 renal) | growth (COLO 205 colon) | growth (DU-145 prostate) | growth (K-562 leukemia) | growth (MALME-3M melanoma) | growth (MDA-MB-231 breast) | growth (RXF 393 renal) | growth (SF-268 CNS) | growth (SF-295 CNS) | growth (SF-539 CNS) | growth (UACC-257 melanoma) | growth (M14 melanoma)
c1cnc2[nH]cc(-c3csc(-c4cn(CCCCN5CCOCC5)c5ccccc45)n3)c2c1 | 81.1% | 72.4% | 79% | 52.8% | 31.4% | 32% | 49.1% | 56.9% | 54% | -77.6% (active) | 70% | -38.7% (active) | -25% (active) | 32.8% | 53.7% | 49.7% | 53.9% | 80.8% | 67.8% | -49.9% (active)
Cc1cnc(/C=C/C(=O)O)cc1-c1cc2c(cc1C)C(C)(C)CCC2(C)C | 79.2% | 82.8% | 110% | 94.4% | 85.8% | 56.8% | 65.8% | 63.3% | 76.5% | 102% | 95.7% | 109% | 8.87% (active) | 80.9% | 93.7% | 77.6% | 86.1% | 84.3% | 38.3% | 77.1%
C=C1C[C@](OC)([C@H](O)C(=O)N[C@@H](OC)[C@@H]2C[C@@H](O)C(C)(C)[C@@H](C[C@@H](COC)OC)O2)O[C@H](C)[C@@H]1C | -27.7% (active) | -75.5% (active) | -21% (active) | -35.4% (active) | -41.4% (active) | -65.1% (active) | -55.1% (active) | -49.1% (active) | -61.9% (active) | -15.6% (active) | -49.9% (active) | -50.1% (active) | -71.1% (active) | -55.7% (active) | -92.7% (active) | -32.4% (active) | -51.4% (active) | -65.9% (active) | -53.4% (active) | -54.6% (active)
COc1cc(/C=C/[N+](=O)[O-])cc(OC)c1 | -47.3% (active) | -31.2% (active) | 84.6% | 35.9% | 40.6% | 28.9% | -40.1% (active) | 28.6% | -45.3% (active) | -49.4% (active) | -63% (active) | 0.863% (active) | 24.1% | 13.4% | -90% (active) | 25.7% | 46.5% | -72.2% (active) | -16.4% (active) | -30.1% (active)
CC[C@H](C)[C@H](NC(=O)C12C3C4C1C1C2C3C41NC(C)=O)C(=O)N(C)[C@H](C[C@@H](OC(C)=O)c1nc(C(=O)N[C@@H](Cc2ccccc2)C[C@H](C)C(=O)OC)cs1)C(C)C (stereo not given in full) | 25.1% | 31.7% | 51.5% | 22.4% | 3.63% (active) | 30.2% | 6.65% (active) | 27.7% | 12% | -26.1% (active) | 1.99% (active) | 8.82% (active) | 58.6% | 22.1% | 41.9% | 27.5% | 13% | 5.34% (active) | 44.2% | 1.02% (active)
CC(=O)OC1CCC2C3CCC4=C/C(=N/OC(=O)c5ccc(N(CCCl)CCCl)cc5)CCC4(C)C3CC(C)C12 (stereo not given) | 69.7% | 94% | 91.7% | 78.6% | -4.94% (active) | 92.5% | 79.2% | 56.6% | 87% | 83.7% | 79.6% | 18.2% | 76.3% | 78.5% | 67.9% | 62.9% | 81.5% | 75.6% | 105% | 89.6%
O=C1CNC(c2ccccc2)c2cc(Cl)ccc2N1 (stereo not given) | 93.7% | 89.6% | 95.5% | 92% | 110% | 107% | 69.3% | 95% | 109% | 116% | 100% | 93.8% | 90.6% | 94.9% | 99.2% | 98.7% | 103% | 104% | 94.9% | 99.4%
C[C@@]12CC=C3c4nc(Nc5cccc(O)c5)sc4CC[C@]3(C)[C@H]1CC[C@]1(C)C(=O)CC[C@@H]21 | 63.7% | 94.5% | 72.8% | 27.5% | 43.9% | 64.3% | -56.4% (active) | 55.4% | -0.522% (active) | 34.4% | 12.7% | 4.81% (active) | 35.3% | 39.5% | -6.67% (active) | 43.1% | -47.7% (active) | -41.8% (active) | 79.6% | 54.8%
COc1cc(/C=C/[N+](=O)[O-])c([N+](=O)[O-])cc1OC | 79.6% | 16.1% | 110% | 81.1% | 76.1% | 94.2% | -89.9% (active) | 78% | -30.7% (active) | -52.7% (active) | 38.6% | 10.9% | 11.7% | -12.1% (active) | -92.9% (active) | 48.3% | 107% | -32.4% (active) | 65.7% | 7.35% (active)
COc1ccc2c(c1)c(C1(O)CC(CSC#N)OC1=O)cn2C(=O)c1ccc(Cl)cc1 (stereo not given) | 89.3% | 94.8% | 73.5% | 104% | 104% | 109% | 95.9% | 98.6% | 102% | 127% | 114% | 98.5% | 81.9% | 92.9% | 114% | 106% | 90.2% | 96.3% | 95.5% | 96.4%
COC(=O)[C@H](C[C@H](Cc1ccccc1)NC(=O)c1csc([C@@H](C[C@H](C(C)C)N(C)C(=O)[C@@H](NC(=O)[C@H]2CCCCN2C)C(C)C)OC(C)=O)n1)NC(=O)OCc1ccccc1 | 30.2% [8.5 µM] | -42.6% [8.5 µM] (active) | 44.7% [8.5 µM] | 18.6% [8.5 µM] | 5.67% [8.5 µM] (active) | 28.2% [8.5 µM] | -30.4% [8.5 µM] (active) | 18.8% [8.5 µM] | 15.2% [8.5 µM] | -53.3% [8.5 µM] (active) | -18.2% [8.5 µM] (active) | 5.76% [8.5 µM] (active) | -53.7% [8.5 µM] (active) | 5.23% [8.5 µM] (active) | 20.4% [8.5 µM] | 13.1% [8.5 µM] | 8.4% [8.5 µM] (active) | -21.7% [8.5 µM] (active) | 13.9% [8.5 µM] | -48.4% [8.5 µM] (active)
O=C1Nc2ccccc2C2c3cccn3-c3ccccc3CN12 (stereo not given) | 70.6% | 78.2% | 91.5% | 34.5% | 43.7% | 29.7% | -7.83% (active) | 34.4% | 66.3% | 39.5% | 84.8% | 12.4% | 52% | 39.2% | 59.8% | 75.1% | 59.8% | 55.1% | 57.3% | 20.2%
Clc1ccc(CO/N=C(\Cn2ccnc2)c2ccc(Cl)cc2Cl)c(Cl)c1 | -16.5% (active) | -8.01% (active) | 21.6% | 107% | -32.5% (active) | -31.9% (active) | -45.2% (active) | 7.85% (active) | -45.3% (active) | 105% | 21% | 1.68% (active) | -50.8% (active) | -11.5% (active) | -59.8% (active) | 11.6% | -13.3% (active) | -55.1% (active) | 6.73% (active) | -17.4% (active)
COc1cc2c(=O)n(C3CCCCCCC3)c3c4cc[nH]c4ncc3c2cc1OC | 57.5% | 17.8% | 34.8% | 6.39% (active) | 13.6% | 46.2% | 48.8% | 25.4% | 31.2% | 58.5% | 62.5% | 8.73% (active) | 62.6% | 42.1% | 19.1% | 42.4% | 33.2% | -0.216% (active) | 93.8% | 71.4%
O=C1NC(=O)C(=Cc2cn(CCCCCCn3c4ccccc4c(=O)c4ccccc43)c3ccccc23)C(=O)N1 | 82.5% | 67.2% | 85.8% | 86.7% | 34.2% | 96.1% | 73.3% | 92.4% | 96.8% | 92.3% | 96.8% | 77.4% | 95.8% | 69.1% | 127% | 94.5% | 65.7% | 93% | 104% | 94.1%
